Data on 40 molecules can be found in PubChem BioAssay.

Molecules are shown by their SMILES. Activity calls are given as the source filed them. Cut-off read from the data, not from the text of the source, unless noted: active = inhibition above about 33%; inactive = the rest.

By inhibition is commonly meant the change of the read-out against control, counted positive when it falls.

The first assay deals with Steroidogenic factor 1 (Homo sapiens) (UniProt Q13285). The experiment in a line: SF1 (NR5A1) inverse agonists, counter-screen for LRH-1 inverse agonist project, cell-based, luminescence, high throughput (AID 651614; in the data active = inhibition above about 44%;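 note: cells cotransfected with StAR promoter reporter and SF1 expression vector; 0% = vehicle on cells with receptor and 100% = vehicle on cells lacking receptor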). The settings on record: cell-based SF1 luciferase reporter, at 3.6 µM, hits give high values. (In general: The purpose of a counterscreen is to sort out artefacts and off-target activity.)
Sequence of Steroidogenic factor 1 (Homo sapiens) (Q13285 whole entry, looked up): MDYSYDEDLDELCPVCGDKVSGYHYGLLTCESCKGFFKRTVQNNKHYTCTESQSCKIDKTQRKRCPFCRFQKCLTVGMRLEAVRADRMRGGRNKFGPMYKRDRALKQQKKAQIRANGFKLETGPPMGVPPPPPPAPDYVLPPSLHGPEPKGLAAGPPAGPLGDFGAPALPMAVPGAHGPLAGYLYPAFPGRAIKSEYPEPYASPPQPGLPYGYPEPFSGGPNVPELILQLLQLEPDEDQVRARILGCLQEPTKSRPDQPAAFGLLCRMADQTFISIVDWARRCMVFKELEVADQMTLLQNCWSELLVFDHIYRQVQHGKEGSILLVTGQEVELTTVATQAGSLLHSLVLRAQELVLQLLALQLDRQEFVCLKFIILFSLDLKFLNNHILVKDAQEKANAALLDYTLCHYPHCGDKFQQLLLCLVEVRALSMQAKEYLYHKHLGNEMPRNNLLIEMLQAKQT
For the molecule `CCn1cc(Br)c(C(=O)Nc2ccccc2C(=O)OC)n1`, the inhibition was 46.6% (active).
With `CCn1c(SCC(=O)Nc2ccc(Cl)cc2)nnc1C1CC1`, the inhibition is 50% (active).
On the same count and under the same terms, under `COc1ccc(NS(=O)(=O)c2cccc(NC(=O)c3ccc(Cl)nc3)c2)cc1` stands 66% (active).
Consider `COc1ccccc1NC(=O)c1ccc(NC(=O)COC(=O)C(C)C)cc1`, for which the inhibition is 55.7% (active).
As for `Cc1cccc(NC(=O)CSC2=NN3CCCC(=O)N=C3S2)c1C`, the inhibition is 49% (active).
Still for that read-out and setting: with `O=C(N/N=C/c1ccc([N+](=O)[O-])o1)c1ccc2c(c1)OCO2` the figure was 91.2% (active).
Regarding `CN(C)c1ccc(CNc2ncnc3sccc23)cc1`, the inhibition is 47.9% (active).
Still for that read-out and setting: with `Cc1cc(Br)ccc1NC(=O)CN1C(=O)CCC1=O` the figure was 72.2% (active); with `O=C(Nc1nc(-c2ccccn2)cs1)c1ccc([N+](=O)[O-])o1`, 77.7% (active); with `CC(=O)Nc1ccc(NC(=O)COC(=O)c2c(C)nn(-c3ccccc3)c2C)cc1`, 50.9% (active).
For the molecule `COc1ccc(OC)c(C2=NS(=O)(=O)N(C)C(C(=O)Nc3ccc(C(C)=O)cc3)=C2)c1`, the inhibition was 45% (active).
For the molecule `O=C(COC(=O)C1CC1)NCCc1ccc(Cl)cc1`, the inhibition is 39.1% (inactive).
On the same count and under the same terms, under `COC(=O)c1ccc(NC(=O)CN2CCN(S(=O)(=O)c3cc(Cl)ccc3OC)CC2)cc1` stands 57.5% (active); under `Cc1cc(C(=O)N/N=C/c2ccc([N+](=O)[O-])o2)c(C)o1`, 65.2% (active); under `COc1ccc(CC(NC(C)=O)C(=O)NC2CCN(c3nnnn3-c3ccccc3)CC2)cc1` (stereo not given), 43.8% (active).
Consider `COc1cc(N)c(Cl)cc1C(=O)OCC(=O)N1c2ccccc2NC(=O)C1(C)C`, for which the inhibition was 11.5% (inactive).
For `COc1ccc(C2(C)NC(=O)N(CC(=O)Nc3ccc(C)cc3Br)C2=O)cc1OC` (stereo not given), the inhibition is 28.4% (inactive).
On the same count and under the same terms, with `CCOc1ccc(NC(=O)CN2CCN(C3c4ccccc4-c4ccccc43)CC2)cc1` the figure was 60.1% (active); with `COc1ccc(N2C(=O)C(Cl)=C(N3CCOCC3)C2=O)cc1`, 7.54% (inactive).
On the same count and under the same terms, under `NC(=S)Nc1ccc(Oc2ccc(NC(N)=S)cc2)cc1` stands 40% (inactive).
For `COc1ccc(CNC(=O)O[C@@H]2C[C@H]3C(=O)N(c4ccccc4)C(=O)[C@H]3[C@@]3(CN(S(=O)(=O)c4ccc(C)cc4)C[C@H]3C)[C@@H]2O)cc1OC`, the inhibition was 13.8% (inactive).
As to `COC(=O)c1ccc(NC(=O)CSC2=NCCN2)cc1`, the inhibition was 43.8% (active).
Turning to `O=C(CNc1cccc2ccccc12)N/N=C/c1ccc([N+](=O)[O-])o1`, the inhibition was 56% (active).
Take `CN(C)c1ccc(CN(C(=O)C2COc3ccccc3O2)C2CCS(=O)(=O)C2)cc1` (stereo not given): the inhibition is 39.1% (inactive).
As for `S=C(Nc1ccc(Br)cc1)Nc1ccc2c(c1)OCCO2`, the inhibition is -27.8% (inactive).
Take `CCN(CC)c1ccc(NC(=O)CSc2nnc(N)s2)cc1C`: the inhibition is 51.4% (active).
In the case of `COc1cc(-c2noc(C)c2-c2ccc(N(C)C)nc2)cc(OC)c1OC`, the inhibition is 63.2% (active).
Still for that read-out and setting: under `O=C(N/N=C/c1ccc([N+](=O)[O-])o1)c1ccccc1-n1cccc1` stands 63.4% (active); under `COc1ccc(C2=CC(=O)OC3(CCCCC3)O2)cc1`, 45.4% (active).
For the molecule `Cc1ccc(NC(=O)CSc2nc3ncc(Br)cc3[nH]2)cc1C`, the inhibition was 54.1% (active).
Regarding `COc1cc2c(cc1OC)CN(C(=O)CN1CCN(S(=O)(=O)c3ccc(C)c(C)c3)CC1)CC2`, the inhibition was 45% (active).
The same measure, in the same setting: with `COc1c(/C=N/NC(N)=S)c(C)nn1-c1ccccc1` the figure was 27.9% (inactive); with `Cc1nc2ccccc2n1/N=C/c1ccc([N+](=O)[O-])s1`, 71.4% (active).
For `Cc1ccc(Sc2ccc(NC(=O)CCl)cc2)cc1C`, the inhibition was 56.5% (active).
For `Cc1ccc(S(=O)(=O)NCc2ccncc2)c(C)c1C`, the inhibition is 59.5% (active).
For the molecule `Cc1ccc(NNC(N)=S)cc1Cl`, the inhibition is 50.5% (active).
As to `CSc1nc(SCC(=O)NCc2ccco2)c2c3c(sc2n1)COC(C)(C)C3`, the inhibition is 57.6% (active).
For `COc1cccc(NC(=O)N(C)C[C@H]2Oc3cc(C#Cc4ccncc4)ccc3S(=O)(=O)N([C@H](C)CO)C[C@H]2C)c1`, the inhibition was 44.8% (active).
For the molecule `COc1ccc(NC(=O)COC(=O)/C=C/C(=O)OCC(=O)Nc2ccc(OC)c(Cl)c2)cc1Cl`, the inhibition is 53.9% (active).
Take `Cc1cccc(CN2C(=O)CSc3ccc(C(=O)NC4CC4)cc32)c1`: the inhibition is 51.8% (active).

Test system in the next assay: not listed separately
Put plainly: VP16 transactivation reporter inhibitors, counter-screen for LRH-1 inverse agonist project, cell-based, luminescence, high throughput (AID 651615). The note with it: Gal4-VP16 luciferase reporter cells, at 3.6 µM, hits give high values.
Turning to `CCn1cc(Br)c(C(=O)Nc2ccccc2C(=O)OC)n1`, the inhibition was -5.16% (inactive).
Consider `CCn1c(SCC(=O)Nc2ccc(Cl)cc2)nnc1C1CC1`, for which the inhibition is 6.77% (inactive).
Turning to `COc1ccc(NS(=O)(=O)c2cccc(NC(=O)c3ccc(Cl)nc3)c2)cc1`, the inhibition is 55.4% (active).
Regarding `COc1ccccc1NC(=O)c1ccc(NC(=O)COC(=O)C(C)C)cc1`, the inhibition was -39.4% (inactive).
Regarding `Cc1cccc(NC(=O)CSC2=NN3CCCC(=O)N=C3S2)c1C`, the inhibition was -5.97% (inactive).
For the molecule `O=C(N/N=C/c1ccc([N+](=O)[O-])o1)c1ccc2c(c1)OCO2`, the inhibition is -5.58% (inactive).
As for `CN(C)c1ccc(CNc2ncnc3sccc23)cc1`, the inhibition was 42.5% (active).
On the same count and under the same terms, with `Cc1cc(Br)ccc1NC(=O)CN1C(=O)CCC1=O` the figure was 4.01% (inactive).
For the molecule `O=C(Nc1nc(-c2ccccn2)cs1)c1ccc([N+](=O)[O-])o1`, the inhibition is 16.4% (inactive).
Same read-out and setting: with `CC(=O)Nc1ccc(NC(=O)COC(=O)c2c(C)nn(-c3ccccc3)c2C)cc1` the figure was -22.5% (inactive).
For `COc1ccc(OC)c(C2=NS(=O)(=O)N(C)C(C(=O)Nc3ccc(C(C)=O)cc3)=C2)c1`, the inhibition is -9.42% (inactive).
For the molecule `O=C(COC(=O)C1CC1)NCCc1ccc(Cl)cc1`, the inhibition was -2.95% (inactive).
With `COC(=O)c1ccc(NC(=O)CN2CCN(S(=O)(=O)c3cc(Cl)ccc3OC)CC2)cc1`, the inhibition was 7.76% (inactive).
Regarding `Cc1cc(C(=O)N/N=C/c2ccc([N+](=O)[O-])o2)c(C)o1`, the inhibition was 3.18% (inactive).
On the same count and under the same terms, under `COc1ccc(CC(NC(C)=O)C(=O)NC2CCN(c3nnnn3-c3ccccc3)CC2)cc1` (stereo not given) stands 2.12% (inactive); under `COc1cc(N)c(Cl)cc1C(=O)OCC(=O)N1c2ccccc2NC(=O)C1(C)C`, -12.3% (inactive); under `COc1ccc(C2(C)NC(=O)N(CC(=O)Nc3ccc(C)cc3Br)C2=O)cc1OC` (stereo not given), 0.45% (inactive).
For the molecule `CCOc1ccc(NC(=O)CN2CCN(C3c4ccccc4-c4ccccc43)CC2)cc1`, the inhibition was -0.77% (inactive).
Take `COc1ccc(N2C(=O)C(Cl)=C(N3CCOCC3)C2=O)cc1`: the inhibition was 7.03% (inactive).
With `NC(=S)Nc1ccc(Oc2ccc(NC(N)=S)cc2)cc1`, the inhibition is -6.09% (inactive).
Turning to `COc1ccc(CNC(=O)O[C@@H]2C[C@H]3C(=O)N(c4ccccc4)C(=O)[C@H]3[C@@]3(CN(S(=O)(=O)c4ccc(C)cc4)C[C@H]3C)[C@@H]2O)cc1OC`, the inhibition was 8.56% (inactive).
As to `COC(=O)c1ccc(NC(=O)CSC2=NCCN2)cc1`, the inhibition was 4.09% (inactive).
In the case of `O=C(CNc1cccc2ccccc12)N/N=C/c1ccc([N+](=O)[O-])o1`, the inhibition is 39.9% (active).
In the case of `CN(C)c1ccc(CN(C(=O)C2COc3ccccc3O2)C2CCS(=O)(=O)C2)cc1` (stereo not given), the inhibition is 1.92% (inactive).
With `S=C(Nc1ccc(Br)cc1)Nc1ccc2c(c1)OCCO2`, the inhibition is -71.3% (inactive).
`CCN(CC)c1ccc(NC(=O)CSc2nnc(N)s2)cc1C`: the inhibition is -4.26% (inactive).
Consider `COc1cc(-c2noc(C)c2-c2ccc(N(C)C)nc2)cc(OC)c1OC`, for which the inhibition was -0.05% (inactive).
Turning to `O=C(N/N=C/c1ccc([N+](=O)[O-])o1)c1ccccc1-n1cccc1`, the inhibition is 0.97% (inactive).
As to `COc1ccc(C2=CC(=O)OC3(CCCCC3)O2)cc1`, the inhibition was 6.01% (inactive).
On the same count and under the same terms, with `Cc1ccc(NC(=O)CSc2nc3ncc(Br)cc3[nH]2)cc1C` the figure was 1.21% (inactive); with `COc1cc2c(cc1OC)CN(C(=O)CN1CCN(S(=O)(=O)c3ccc(C)c(C)c3)CC1)CC2`, 16.1% (inactive).
`COc1c(/C=N/NC(N)=S)c(C)nn1-c1ccccc1`: the inhibition was -8.71% (inactive).
Same read-out and setting: with `Cc1nc2ccccc2n1/N=C/c1ccc([N+](=O)[O-])s1` the figure was 29.6% (inactive); with `Cc1ccc(Sc2ccc(NC(=O)CCl)cc2)cc1C`, -14.4% (inactive).
Regarding `Cc1ccc(S(=O)(=O)NCc2ccncc2)c(C)c1C`, the inhibition is 53.4% (active).
With `Cc1ccc(NNC(N)=S)cc1Cl`, the inhibition is 1.11% (inactive).
Consider `CSc1nc(SCC(=O)NCc2ccco2)c2c3c(sc2n1)COC(C)(C)C3`, for which the inhibition is 3.39% (inactive).
Regarding `COc1cccc(NC(=O)N(C)C[C@H]2Oc3cc(C#Cc4ccncc4)ccc3S(=O)(=O)N([C@H](C)CO)C[C@H]2C)c1`, the inhibition is -37% (inactive).
Take `COc1ccc(NC(=O)COC(=O)/C=C/C(=O)OCC(=O)Nc2ccc(OC)c(Cl)c2)cc1Cl`: the inhibition was -16% (inactive).
Regarding `Cc1cccc(CN2C(=O)CSc3ccc(C(=O)NC4CC4)cc32)c1`, the inhibition was -6.63% (inactive).
